Data as given in PubChem BioAssay.
“And” between values parts separate entries of the source, which are not always exact repeats. Identical values can stand only once. The source made the active and inactive calls. Cut-off read from the data, not from the text of the source, unless noted: active = inhibition above about 80%; inactive = the rest.

What was measured:
[1] = growth inhibition, single agent or in combination, cell-based, chromothripsis tumors, cisplatin or BGB combos (AID 1671449); details: LFS_MB_P medulloblastoma cells;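 note: cells exposed for 96 hours; 0% = vehicle DMSO and 100% = killing by high DMSO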
[2] = growth inhibition, single agent and combos, cell-based, chromothripsis tumors, cisplatin or BGB combos (AID 1671450); details: HDN33 neuroblastoma cells, stronger effect = higher value;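 note: cells exposed to compound for four days; 0% = vehicle DMSO and 100% = cell killing by high DMSO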
[3] = growth inhibition, single agents and combos, ICB984, cell-based, cisplatin or BGB combos, synergistic combos for chromothripsis tumors (AID 1671451; call rule not given here;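 note: cells exposed for 96 hours before readout; 0% = vehicle DMSO and 100% = killing by high DMSO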); details: ICB984 medulloblastoma cells, drug combinations, stronger effect = higher value
[4] = growth inhibition, single agents and combos, LFS_MB_1R, cell-based, cisplatin or BGB combos, synergistic combos for chromothripsis tumors (AID 1671452); details: LFS_MB_1R medulloblastoma cells, stronger effect = higher value;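 note: cells exposed for 96 hours before readout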
[5] = growth inhibition, single agents and combos, HTB85, cell-based, BGB or cisplatin IC20 combos, synergistic combos for chromothripsis tumors (AID 1671453); details: HTB85 osteosarcoma cells, drug combinations, stronger effect = higher value;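 note: cells exposed for 96 hours before readout; 0% = vehicle DMSO and 100% = high DMSO killing control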
[6] = growth inhibition, single agents and combos, CRL2098, cell-based, BGB or cisplatin IC20 combos, synergistic combos for chromothripsis tumors (AID 1671454); details: CRL2098 osteosarcoma cells, drug combinations, stronger effect = higher value;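 note: cells exposed for 96 h before readout; 0% = vehicle DMSO and 100% = killing by high DMSO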
[7] = growth inhibition, single agents and combos, HD-MB03, cell-based, BGB or cisplatin IC20 combos, synergistic combos for chromothripsis tumors (AID 1671455; in the data active = inhibition above about 83%;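 note: 0% = vehicle DMSO and 100% = high DMSO as cytotoxic control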); details: HD-MB03 medulloblastoma cells, stronger effect = higher value
[8] = growth inhibition, single agents and combos, UWB1.289, cell-based, BGB or cisplatin combos, synergistic combos for chromothripsis tumors (AID 1671456); details: UWB1.289 ovarian carcinoma cells, stronger effect = higher value;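 note: cells exposed to compound for four days; 0% = vehicle DMSO and 100% = killing by high DMSO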
[9] = growth inhibition, single agents and combos, LFS_MB_2R, cell-based, cisplatin combos, synergistic combos for chromothripsis tumors (AID 1671457); details: LFS_MB_2R medulloblastoma cells, stronger effect = higher value;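 note: cells exposed to compound for four days before readout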
[10] = growth inhibition, MDA-MB-436, cell-based, BGB or cisplatin combos, synergistic combos for chromothripsis tumors (AID 1671458; call rule not given here;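 note: cells exposed for 96 hours; 0% = vehicle DMSO and 100% = killing by high DMSO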); details: MDA-MB-436 breast carcinoma growth inhibition, drug combinations, stronger effect = higher value
[11] = UWB1.289_BRCA1 ovarian cancer growth, cell-based, BGB or cisplatin combinations (AID 1671459); details: UWB1.289 BRCA1 ovarian carcinoma, drug combinations, stronger effect = higher value
[12] = drug combination toxicity in non-malignant astrocytes – cell-based, BGB or cisplatin IC20 combos, cytotoxicity control for chromothriptic childhood tumor combination screen (AID 1671460); details: Human astrocytes, viability inhibition, drug combinations, at 0.5 µM, stronger effect = higher value;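 note: cells exposed to compounds for 96 hours before viability readout; 0% = vehicle and 100% = killing control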
[13] = BT084 cell growth, single and combined drugs, ICGC_MB145, cisplatin and BGB IC40 combos (AID 1671461); details: BT084 medulloblastoma cells, drug combinations, stronger effect = higher value;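 note: cells exposed to drugs for 96 hours; 0% = vehicle DMSO and 100% = high DMSO full killing control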
[14] = RCMB18 cell growth, single agent and combined, cisplatin and BGB IC40 combos (AID 1671462); details: RCMB18 medulloblastoma cells, stronger effect = higher value;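 note: cells exposed to compound for four days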
[15] = CRL1545 cell growth, single agent and combined, cisplatin and BGB IC20 combos (AID 1671464); details: CRL1545 osteosarcoma cells, stronger effect = higher value;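 note: cells exposed to compound for 96 hours before readout; 0% = vehicle DMSO and 100% = high DMSO killing control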
F380Y = test: BK channel mutant inhibitors and activators – cell-based, U2OS BacMam, thallium flux, beta subunits, selectivity assay, profiling panel (AID 1259406;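 active = thallium flux through the channel raised or lowered by more than 3 SD from vehicle-only wells, actives on both sides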;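 note: initial slope of Thallos dye fluorescence rise after thallium is added; log ratio against the mean of 0.3% DMSO vehicle wells on the same plate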); details: U2OS BacMam BK variants, at 30 µM
F380Y/beta1 = test: as above; details: U2OS BacMam BK variants, at 30 µM
[16] = biological target: NAD(+) hydrolase SARM1 (Homo sapiens) (UniProt Q6SZW1); test: blocking NAD cleavage by SARM1 SAM-TIR – cell lysate, NAD-Glo luminescence (AID 1508614;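 active = compound whose remaining NAD level is above about 45 nM, limit read from the data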;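 note: higher remaining NAD means stronger inhibition of SARM1 NADase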); details: SAM-TIR HEK293T lysate NADase, at 1 µM, stronger effect = higher value
[17] = biological target: Mitogen-activated protein kinase 7 (Homo sapiens) (UniProt Q13164); test: Gal4-ERK5 driven luciferase induction – cell-based, HTS, primary screen (AID 1508626;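 active = luciferase signal above three times the same-plate solvent-only control wells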;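 note: luciferase driven by Gal4-ERK5 fusion binding five Gal4 sites before minimal TATA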); details: HeLa Gal4-ERK5 transactivation, 18 h, at 5 µM, stronger effect = higher value
[18] = galactose survival enhancers in mitochondrial complex I cybrids – cell-based, galactose medium, ATP luminescence, primary screen (AID 1645843;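 active = z-score of at least 1.8 in each of two replicates, scored against plate mean and spread of sample wells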;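 note: positive z means more ATP and so rescue of galactose-driven cybrid death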); details: complex I mutant cybrid cells, 72 h, stronger effect = higher value
[19] = measured here: combination with BGB IC40, at 0.05 µM
[20] = measured here: with BGB IC20 combination, at 0.5 µM
[21] = measured here: with cisplatin IC20 combination, at 0.5 µM
[22] = measured here: combination with cisplatin, at 0.5 µM
[23] = measured here: combination with cisplatin, at 5 µM

Sequence of NAD(+) hydrolase SARM1 (Homo sapiens) (Q6SZW1 whole entry, looked up, the tested form may be a part): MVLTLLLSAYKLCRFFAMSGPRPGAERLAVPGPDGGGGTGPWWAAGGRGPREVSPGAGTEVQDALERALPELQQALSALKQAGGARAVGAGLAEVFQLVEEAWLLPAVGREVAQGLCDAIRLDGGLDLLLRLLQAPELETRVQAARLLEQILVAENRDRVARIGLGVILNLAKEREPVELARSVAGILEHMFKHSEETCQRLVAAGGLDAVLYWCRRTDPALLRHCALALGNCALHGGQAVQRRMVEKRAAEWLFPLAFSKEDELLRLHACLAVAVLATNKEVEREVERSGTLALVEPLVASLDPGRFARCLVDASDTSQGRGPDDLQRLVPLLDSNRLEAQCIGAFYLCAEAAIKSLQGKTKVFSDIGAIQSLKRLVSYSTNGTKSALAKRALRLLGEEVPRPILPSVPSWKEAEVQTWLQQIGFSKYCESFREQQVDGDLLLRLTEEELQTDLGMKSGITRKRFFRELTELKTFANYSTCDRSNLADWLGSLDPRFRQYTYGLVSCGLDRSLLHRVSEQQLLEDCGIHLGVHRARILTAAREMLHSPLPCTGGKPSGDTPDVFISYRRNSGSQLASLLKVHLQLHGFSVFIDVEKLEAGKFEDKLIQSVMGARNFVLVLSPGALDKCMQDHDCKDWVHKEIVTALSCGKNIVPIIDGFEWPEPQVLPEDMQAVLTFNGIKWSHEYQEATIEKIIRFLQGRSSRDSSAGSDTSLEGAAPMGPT
Sequence of Mitogen-activated protein kinase 7 (Homo sapiens) (Q13164 whole entry, looked up, the tested form may be a part): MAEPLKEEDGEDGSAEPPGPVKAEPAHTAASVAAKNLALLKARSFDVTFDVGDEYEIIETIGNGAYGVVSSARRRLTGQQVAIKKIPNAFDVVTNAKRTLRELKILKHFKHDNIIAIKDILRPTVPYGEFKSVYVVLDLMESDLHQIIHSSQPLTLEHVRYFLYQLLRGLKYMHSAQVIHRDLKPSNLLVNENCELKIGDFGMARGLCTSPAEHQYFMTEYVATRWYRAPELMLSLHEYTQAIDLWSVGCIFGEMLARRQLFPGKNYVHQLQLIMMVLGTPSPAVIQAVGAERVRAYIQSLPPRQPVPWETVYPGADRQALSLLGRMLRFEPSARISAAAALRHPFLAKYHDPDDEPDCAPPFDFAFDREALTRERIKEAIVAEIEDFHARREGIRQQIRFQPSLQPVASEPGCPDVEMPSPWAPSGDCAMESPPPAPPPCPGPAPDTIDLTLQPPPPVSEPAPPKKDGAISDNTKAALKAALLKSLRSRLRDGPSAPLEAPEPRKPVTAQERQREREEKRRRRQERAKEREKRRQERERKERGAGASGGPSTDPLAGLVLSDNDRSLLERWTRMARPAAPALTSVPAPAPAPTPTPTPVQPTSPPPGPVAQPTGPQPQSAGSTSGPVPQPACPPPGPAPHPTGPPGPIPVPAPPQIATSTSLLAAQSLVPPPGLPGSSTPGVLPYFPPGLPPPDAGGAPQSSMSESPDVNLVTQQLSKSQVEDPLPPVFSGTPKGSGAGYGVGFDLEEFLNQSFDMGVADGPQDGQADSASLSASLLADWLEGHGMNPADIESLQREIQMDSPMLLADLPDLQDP

Structure (SMILES): Cc1nc2ccc(CN(C)c3ccc(C(=O)N[C@@H](CCC(=O)O)C(=O)O)s3)cc2c(=O)[nH]1
- inhibition ([1]; at 0.5 µM, stronger effect = higher value): -8.68% (inactive)
- inhibition ([1]; measured here: combination with BGB IC20, at 0.005 µM): -6.5%
- inhibition ([1]; measured here: combination with BGB IC40, at 0.005 µM): -33.6%
- inhibition [1, 19]: 2.07%
- inhibition ([1]; measured here: combination with cisplatin, at 0.5 µM, stronger effect = higher value): -25.4%
- inhibition ([1]; measured here: combination with cisplatin, at 5 µM, stronger effect = higher value): -36.4%
- inhibition ([2]; BGB combo, at 5 µM): 77.1%
- inhibition ([2]; at 0.5 µM): 77.4% (inactive)
- inhibition ([2]; cisplatin combo, at 5 µM): 75.6%
- inhibition [2, 20]: 75.7%
- inhibition [2, 21]: 73.8%
- inhibition ([2]; single agent, at 5 µM): 82.5%
- inhibition ([3]; BGB IC20 combo, at 0.005 µM): -19.7%
- inhibition ([3]; BGB IC40 combo, at 0.005 µM): -58.4%
- inhibition ([3]; BGB IC40 combo, at 0.05 µM): -47.3%
- inhibition ([3]; at 0.5 µM): -21.4% (inactive)
- inhibition ([3]; cisplatin combo, at 0.05 µM): -53.1%
- inhibition ([3]; cisplatin combo, at 0.5 µM): -23.4%
- inhibition ([3]; cisplatin combo, at 5 µM): -41.1%
- inhibition ([3]; measured here: 5 uM single agent, at 5 µM): -8.4%
- inhibition ([4]; at 0.5 µM): -22.3% (inactive)
- inhibition [4, 19]: -24.2%
- inhibition [4, 22]: -26.4%
- inhibition [4, 23]: -6.83%
- inhibition ([5]; at 0.5 µM): -11% (inactive)
- inhibition ([5]; measured here: with BGB IC20, at 0.5 µM): -19.6%
- inhibition ([5]; measured here: with BGB IC20, at 5 µM): -9.72%
- inhibition ([5]; measured here: with cisplatin IC20, at 0.5 µM): -17.6%
- inhibition ([5]; measured here: with cisplatin IC20, at 5 µM): 2.95%
- inhibition ([5]; single agent, at 5 µM): 10.6%
- inhibition ([6]; at 0.5 µM): 54.5% (inactive)
- inhibition ([6]; measured here: combination with BGB at IC20, at 0.5 µM): 35.1%
- inhibition ([6]; measured here: combination with cisplatin at IC20, at 0.5 µM): 62.3%
- inhibition ([7]; at 0.5 µM): 78.5% (inactive)
- inhibition ([7]; measured here: combo with BGB at IC20, at 0.5 µM): 71.9%
- inhibition ([7]; measured here: combo with cisplatin at IC20, at 0.5 µM): 79.7%
- inhibition ([8]; at 0.5 µM): 29.7% (inactive)
- inhibition ([8]; measured here: inhibition with BGB combination, at 0.05 µM): -4.8%
- inhibition ([8]; measured here: inhibition with cisplatin combination, at 0.05 µM): 1.64%
- inhibition ([9]; at 0.5 µM): -17.1% (inactive)
- inhibition [9, 22]: -12.9%
- inhibition [9, 23]: -18.4%
- inhibition ([10]; at 0.5 µM): 44.2% (inactive)
- inhibition ([10]; measured here: BGB combination, at 0.5 µM): 26.6%
- inhibition ([10]; measured here: BGB combination, at 5 µM): 17.5%
- inhibition ([10]; measured here: cisplatin combination, at 0.5 µM): 47.7%
- inhibition ([10]; measured here: cisplatin combination, at 5 µM): 45.6%
- inhibition ([11]; BGB combination, concentration series, at 5 µM): 48.7%
- inhibition ([11]; at 0.5 µM): 42.1% (inactive)
- inhibition ([11]; cisplatin combination, concentration series, at 5 µM): 59.8%
- inhibition [12]: -0.43% (inactive)
- inhibition ([12]; measured here: combo with BGB IC20): 3.56%
- inhibition ([12]; measured here: combo with cisplatin IC20): 0.651%
- inhibition ([13]; at 0.5 µM): -1.53% (inactive)
- inhibition ([13]; cisplatin combination, at 0.5 µM): 4.81%
- inhibition ([13]; cisplatin combination, at 5 µM): -0.041%
- inhibition ([13]; measured here: BGB IC40 combination 0.05 uM, at 0.05 µM): -15.2%
- inhibition ([13]; single agent, at 5 µM): -10.4%
- inhibition ([14]; at 0.5 µM): -20.8% (inactive)
- inhibition ([14]; cisplatin combo, at 5 µM): 14%
- inhibition ([14]; measured here: BGB IC40 combination, at 0.05 µM): -41.8%
- inhibition [14, 22]: -4.37%
- inhibition ([14]; single agent, at 5 µM): -40.1%
- inhibition ([15]; at 0.5 µM): -1.83% (inactive)
- inhibition [15, 20]: 13.9%
- inhibition [15, 21]: -9.68%
- inhibition ([15]; single agent, at 0.05 µM): 0.207%
- inhibition ([15]; single agent, at 5 µM): 28.5%
- log fold change Tl+ flux (F380Y): -0.025 (inactive)
- log fold change Tl+ flux (F380Y/beta1): -0.0237 (inactive)

Structure (SMILES): C#C[C@]1(O)CC[C@H]2[C@@H]3CCc4cc(O)ccc4[C@H]3CC[C@@]21C
- remaining NAD [16]: 10 nM (inactive)
- luciferase signal [17]: 76 AU (inactive)
- log fold change Tl+ flux (F380Y): 0.0259 (inactive)

Structure (SMILES): COc1cc(C(=O)NS(=O)(=O)c2ccccc2C)ccc1Cc1cn(C)c2ccc(NC(=O)OC3CCCC3)cc12
- z-score [18]: 1.64 (inactive) and 1.23 (inactive)
- log fold change Tl+ flux (F380Y): 0.278 (active)
- log fold change Tl+ flux (F380Y/beta1): 0.461 (active)

Structure (SMILES): CC1=C(C)C(=O)C(C(CCCCCC(=O)O)c2ccccc2)=C(C)C1=O (stereo unspecified)
- remaining NAD [16]: 10 nM (inactive)

Structure (SMILES): O=C1N(c2ccccc2)c2ccccc2C1(Cc1ccncc1)Cc1ccncc1
- z-score [18]: -0.165 (inactive) and 0.43 (inactive) and -0.3 (inactive)
- log fold change Tl+ flux (F380Y): 0.0425 (inactive)
- log fold change Tl+ flux (F380Y/beta1): -0.0119 (inactive)

Structure (SMILES): O=C(COc1ccc(Cl)cc1)N1CCN(Cc2ccc3c(c2)OCO3)CC1
- remaining NAD [16]: 10 nM (inactive)
- luciferase signal [17]: 84 AU (inactive)

Structure (SMILES): COc1ccc2cc1Oc1ccc(cc1)C[C@H]1c3c(cc4c(c3Oc3cc5c(cc3OC)CCN(C)[C@@H]5C2)OCO4)CCN1C
- remaining NAD [16]: 10 nM (inactive)
- luciferase signal [17]: 212 AU (inactive)

Structure (SMILES): CCCCc1nc(Cl)c(CO)n1Cc1ccc(-c2ccccc2-c2nn[nH]n2)cc1
- remaining NAD [16]: 10 nM (inactive)
- luciferase signal [17]: 44 AU (inactive)
